# Measured values taken from PubChem BioAssay (Tox21).
# Several values for one entry are separate records, joined by “and”; a condition that tells them apart may be missing. Equal entries are not always repeated. Records with an inconclusive call do not appear. A call without a number means that no potency is given here. Where a structure was tested more than once in an assay, its records may differ in their call. Activity calls are given as the source filed them. Unless noted, calls come from the whole dose curve; as a rule, active = well fitted curve in the direction sought with a large enough effect in the repeat runs; inconclusive = weak or mixed curves; inactive = no such curve, though single readings can be large; an effect the other way counts as inactive or inconclusive.
# What was measured:
# [1] = qHTS assay to identify small molecule agonists of the hypoxia (HIF-1) signaling pathway (AID 1224846; active = well fitted activation curve with a large enough effect in the signal ratio in the repeat runs, not every such curve was filed as active; the % refers to the signal ratio)
# In short: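 Compounds from the Tox21 10K library, dissolved in DMSO, are tested for induction of a hypoxia response element–controlled beta-lactamase reporter in ME-180 cells. Exposure lasts 17 hrs at 37C after a 5 hr settling period, followed by CCF4-AM FRET substrate.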
# [2] = qHTS assay to identify small molecule agonists of H2AX - cell viability counter screen (AID 1224847; calls by dose curve; note: nearly all actives have a fitted effect of over 30% in size; note: potency is the fitted concentration of half-maximal effect)
# In short: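 Viability of CHO-K1 (wild type) cells after 3 hr compound exposure was measured by CellTiter-Glo luminescence.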
# [3] = qHTS assay to identify small molecule antagonists of the estrogen related receptor (ERR) signaling pathway from Tox21 library (AID 1224848); note: nearly all actives have a fitted effect of over 50% in size; note: potency is the fitted concentration of half-maximal effect
# In short: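 Compounds dissolved in DMSO are pin-transferred onto ERR reporter cells (2,000 per well) that have settled for 6 h at 37 C. Plates then incubate 18 h at 37 C before ONE-Glo luciferase reagent and a luminescence read 30 min later.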
# [4] = qHTS assay to identify small molecule agonists of the estrogen related receptor (ERR) signaling pathway from Tox21 library (AID 1224849; calls by dose curve; note: nearly all actives have a fitted effect of over 15% in size); conditions: ERR reporter cell line, ONE-Glo luciferase, 18 h
# In short: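 Cells carrying the ERR reporter were plated and allowed to settle for 6 h, exposed to library compounds for 18 h at 37 C, then lysed with ONE-Glo and luminescence measured.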
# [5] = qHTS RealTime-Glo MT Cell Viability Assay in HepG2 cells - 24 hour (AID 1224867); note: nearly all actives have a fitted effect of over 50% in size
# In short: (§1)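 qHTS, HepG2, 600 cells/well, RealTime-Glo (NanoLuc + prosubstrate) added with cells; 5 h preincubation; DMSO compound addition; 37 C; luminescence at 0/8/16/24/32/40 h.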
# [6] = qHTS RealTime-Glo MT Cell Viability Assay in HEK293 cells - 32 hour (AID 1224868); note: nearly all actives have a fitted effect of over 50% in size; note: potency is the fitted concentration of half-maximal effect
# In short: (§2)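 Assay medium contained NanoLuc luciferase plus cell-permeant prosubstrate, added with HEK293 cells at 600 cells/well. After 5 h at 37 C/5% CO2 compounds were added; plates stayed at 37 C for 40 h with serial luminescence reads.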
# [7] = A CellTox Green Cytotoxicity Assay to monitor cytotoxicity in HEK293 cells - 0 hour (AID 1224869); note: nearly all actives have a fitted effect of over 50% in size
# In short: (§3)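 Cells (HEK293, 600/well) and dye reagent are dispensed together. After 5 h at 37 C, 23 nL compound is pinned in. Plates stay at 37 C for 40 h with fluorescence read at 0h, 8h, 16h, 24h, 32h and 40h.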
# [8] = qHTS RealTime-Glo MT Cell Viability Assay in HepG2 cells - 40 hour (AID 1224870); note: nearly all actives have a fitted effect of over 50% in size
# In short: (§4)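 HepG2 cells (600/well) mixed with RealTime-Glo MT reagent, settled 5 h at 37 C/5% CO2 before compound addition. Nonlytic NanoLuc luminescence from viable-cell prosubstrate reduction read repeatedly during 40 h treatment at 37 C.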
# [9] = A CellTox Green Cytotoxicity Assay to monitor cytotoxicity in HEK293 cells - 40 hour (AID 1224871); note: nearly all actives have a fitted effect of over 45% in size
# In short: as §3
# [10] = qHTS RealTime-Glo MT Cell Viability Assay in HEK293 cells - 16 hour (AID 1224872); note: nearly all actives have a fitted effect of over 50% in size; note: potency is the fitted concentration of half-maximal effect
# In short: as §2
# [11] = qHTS RealTime-Glo MT Cell Viability Assay in HepG2 cells - 8 hour (AID 1224873); note: nearly all actives have a fitted effect of over 55% in size
# In short: as §4
# [12] = A CellTox Green Cytotoxicity Assay to monitor cytotoxicity in HEK293 cells - 24 hour (AID 1224875); note: nearly all actives have a fitted effect of over 45% in size
# In short: as §3
# [13] = A CellTox Green Cytotoxicity Assay to monitor cytotoxicity in HepG2 cells - 16 hour (AID 1224876); note: nearly all actives have a fitted effect of over 45% in size
# In short: (§5)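 Cells and non-lytic dye reagent are dispensed together (600 HepG2 cells/well) and incubated 5 h before DMSO compound transfer. Kinetic fluorescence is then recorded in the same wells during 40 h at 37 C.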
# [14] = qHTS RealTime-Glo MT Cell Viability Assay in HepG2 cells - 32 hour (AID 1224877); note: nearly all actives have a fitted effect of over 55% in size
# In short: as §1
# [15] = A CellTox Green Cytotoxicity Assay to monitor cytotoxicity in HepG2 cells - 24 hour (AID 1224878); note: nearly all actives have a fitted effect of over 45% in size
# In short: as §5
# [16] = A CellTox Green Cytotoxicity Assay to monitor cytotoxicity in HepG2 cells - 40 hour (AID 1224879); note: nearly all actives have a fitted effect of over 40% in size
# In short: as §5
# [17] = qHTS RealTime-Glo MT Cell Viability Assay in HEK293 cells - 0 hour (AID 1224880)
# In short: (§6)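 Real-time viability in HEK293: signal arises when living cells convert a prosubstrate for NanoLuc in the medium, so luminescence tracks viable cell number. Compound (23 nL, DMSO) added 5 h post-seeding; kinetic reads at 0–40 h, 37 C.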
# [18] = A CellTox Green Cytotoxicity Assay to monitor cytotoxicity in HEK293 cells - 32 hour (AID 1224881); note: nearly all actives have a fitted effect of over 40% in size
# In short: as §3
# [19] = A CellTox Green Cytotoxicity Assay to monitor cytotoxicity in HepG2 cells - 0 hour (AID 1224882); note: nearly all actives have a fitted effect of over 35% in size
# In short: as §5
# [20] = qHTS RealTime-Glo MT Cell Viability Assay in HEK293 cells - 40 hour (AID 1224874); conditions: RealTime-Glo luminescence; max response: stronger effect = lower value; note: nearly all actives have a fitted effect of over 50% in size; note: potency is the fitted concentration of half-maximal effect
# In short: as §6
# [21] = at 92.4 µM (top of the series) unless noted
compound,measurement,setting,value
CCc1cc(C)cc(CC)c1-c1c(OC(=O)C(C)(C)C)n2n(c1=O)CCOCC2,outcome,[1],inactive
same,Potency,[2],inactive
same,Potency,[3],inactive
same,"activity change, positive = activation",[4]; [21],-10% (inactive)
same,Potency,[5],inactive
same,Potency,[6],inactive
same,Potency,[7],inactive
same,Potency,[8],inactive
same,Potency,[9],inactive
same,Potency,[10],inactive
same,Potency,[11],inactive
same,Potency,[12],inactive
same,Potency,[13],inactive
same,Potency,[14],inactive
same,Potency,[15],inactive
same,Potency,[16],inactive
same,Potency,[17],inactive
same,Potency,[18],inactive
same,Potency,[19],inactive
COc1ccc(N)cc1N,outcome,[1],inactive
same,Potency,[2],41.4 µM (active) and 54.4 µM (active)
same,Potency,[3],63.1 µM (active) and 14.7 µM (active)
same,"activity change, positive = activation",[4]; at 42.5 µM (top of the series),-34.8% (inactive)
same,"activity change, positive = activation",[4]; at 92.4 µM (top of the series),-69.2% (inactive)
same,Potency,[5],inactive
same,Potency,[6],45 µM (active)
same,Potency,[7],inactive
same,Potency,[8],inactive
same,Potency,[9],inactive
same,Potency,[10],35.8 µM (active)
same,Potency,[11],inactive
same,Potency,[12],inactive
same,Potency,[13],inactive
same,Potency,[14],inactive
same,Potency,[15],inactive
same,Potency,[16],inactive
same,Potency,[17],inactive
same,Potency,[18],inactive
same,Potency,[19],inactive
Cc1cc(C)cc(OP(=O)(Oc2cc(C)cc(C)c2)Oc2cc(C)cc(C)c2)c1,outcome,[1],inactive
same,Potency,[2],inactive
same,Potency,[3],inactive
same,"activity change, positive = activation",[4]; [21],0.886% (inactive)
same,Potency,[5],inactive
same,Potency,[6],inactive
same,Potency,[8],inactive
same,Potency,[9],inactive
same,Potency,[10],inactive
same,Potency,[11],inactive
same,Potency,[13],inactive
same,Potency,[14],inactive
same,Potency,[15],inactive
same,Potency,[16],inactive
same,Potency,[17],inactive
same,Potency,[18],inactive
same,Potency,[19],inactive
C[C@H]1O[C@@H](O[C@H]2[C@@H](O)C[C@H](O[C@H]3[C@@H](O)C[C@H](O[C@H]4CC[C@@]5(C)[C@H](CC[C@@H]6[C@@H]5CC[C@]5(C)[C@@H](C7=CC(=O)OC7)CC[C@]65O)C4)O[C@@H]3C)O[C@@H]2C)C[C@H](O)[C@@H]1O,outcome,[1],inactive
same,Potency,[2],inactive
same,Potency,[3],inactive
same,"activity change, positive = activation",[4]; [21],-72.7% [at 42.5 µM] (inactive) and -65% [at 42.5 µM] (active)
same,Potency,[5],inactive
same,Potency,[6],31.1 nM (active) and 95.2 nM (active)
same,Potency,[7],inactive
same,Potency,[8],inactive
same,Potency,[9],inactive
same,Potency,[10],0.0952 µM (active)
same,Potency,[11],inactive
same,Potency,[20],31.1 nM (active) and 95.2 nM (active)
same,Potency,[12],inactive
same,Potency,[13],inactive
same,Potency,[14],inactive
same,Potency,[15],inactive
same,Potency,[16],inactive
same,Potency,[17],inactive
same,Potency,[18],inactive
CCS(=O)(=O)c1cccnc1S(=O)(=O)NC(=O)Nc1nc(OC)cc(OC)n1,outcome,[1],inactive
same,Potency,[2],inactive
same,Potency,[3],inactive
same,"activity change, positive = activation",[4]; [21],6.39% (inactive)
same,Potency,[5],inactive
same,Potency,[6],inactive
same,Potency,[8],inactive
same,Potency,[9],inactive
same,Potency,[10],inactive
same,Potency,[13],inactive
same,Potency,[14],inactive
same,Potency,[15],inactive
same,Potency,[16],inactive
same,Potency,[17],inactive
same,Potency,[18],inactive
CCOP(=S)(OCC)OC(Cl)C(Cl)(Cl)Cl (configuration not stated),outcome,[1],inactive
same,Potency,[2],inactive
same,Potency,[3],inactive
same,"activity change, positive = activation",[4]; [21],4.56% (inactive)
same,Potency,[5],inactive
same,Potency,[6],inactive
same,Potency,[7],inactive
same,Potency,[8],inactive
same,Potency,[10],inactive
same,Potency,[11],inactive
same,max response,[20],-10.7% (inactive)
same,Potency,[13],inactive
same,Potency,[14],inactive
same,Potency,[15],inactive
same,Potency,[16],inactive
same,Potency,[17],inactive
same,Potency,[19],inactive
CCC(C)c1cc(C(C)(C)C)cc(-n2nc3ccccc3n2)c1O (configuration not stated),outcome,[1],inactive
same,Potency,[2],inactive
same,Potency,[3],inactive
same,"activity change, positive = activation",[4]; [21],-0.703% [at 42.5 µM] (inactive)
same,Potency,[5],inactive
same,Potency,[6],inactive
same,Potency,[7],inactive
same,Potency,[8],inactive
same,Potency,[9],inactive
same,Potency,[10],inactive
same,Potency,[11],inactive
same,max response,[20],9.2% (inactive)
same,Potency,[12],inactive
same,Potency,[13],inactive
same,Potency,[14],inactive
same,Potency,[15],inactive
same,Potency,[16],inactive
same,Potency,[17],inactive
same,Potency,[18],inactive
same,Potency,[19],inactive
